According to PubChem BioAssay (Tox21):
Where “and” joins values, the source holds several entries; their conditions need not be identical. Equal values may be shown once. Results filed as inconclusive are left out. Where a call stands in place of a potency, no number is given. A structure can be active in one record and inactive in another. Calls of active or inactive are those of the source. Calls follow the shape of the dose curve; as a rule, active = well fitted curve in the direction sought with a large enough effect in the repeat runs; inconclusive = weak or mixed curves; inactive = no such curve, though single readings can be large; an effect the other way counts as inactive or inconclusive.

Legend:
[1] = biological target: Cytochrome P450 2D6 (Homo sapiens) (UniProt P10635); test: Cytochrome P450 Family 2 Subfamily D Member 6 (CYP2D6) small molecule antagonists: luciferase reporter qHTS assay (AID 1671196); settings: P450-Glo CYP2D6 enzyme assay, luciferin luminescence, 1 h; series mostly up to 115 µM; also: nearly all actives have a fitted effect of over 50% in size; also: potency is read from the fitted curve at half-maximal effect
Method in brief: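 Each well received CYP2D6 with its proluciferin substrate and chemical, sat 10 min, then got NADPH regeneration solution for 1 h at room temperature. Luminescence in RLU served as the activity measure.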

[2] = biological target: Cytochrome P450 2C19 (Homo sapiens) (UniProt P33261); test: Cytochrome P450 Family 2 Subfamily C Member 19 (CYP2C19) small molecule antagonists: luciferase reporter qHTS assay (AID 1671197); settings: P450-Glo CYP2C19 enzyme, luciferin luminescence, 1 h; series mostly up to 115 µM; also: nearly all actives have a fitted effect of over 65% in size; also: potency is read from the fitted curve at half-maximal effect
Method in brief: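 Quantitative high-throughput screen of the Tox21 library using CYP2C19 with proluciferin substrate. Reaction: NADPH regeneration, 37C, 1 h, after 10 min compound preincubation at room temperature. Readout: luminescence.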

[3] = biological target: Cytochrome P450 2C9 (Homo sapiens) (UniProt P11712); test: Cytochrome P450 Family 2 Subfamily C Member 9 (CYP2C9) small molecule antagonists: luciferase reporter qHTS assay (AID 1671198); settings: P450-Glo CYP2C9 enzyme assay, luciferin luminescence; series mostly up to 115 µM; also: nearly all actives have a fitted effect of over 50% in size; also: potency is read from the fitted curve at half-maximal effect
Method in brief: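 P450-Glo proluciferin substrate with CYP2C9 enzyme; 10 min RT preincubation, then NADPH regeneration 1 h at 37C; luciferin detection reagent 20 min RT, luminescence in relative luminescence units.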

[4] = biological target: Cytochrome P450 1A2 (Homo sapiens) (UniProt P05177); test: Cytochrome P450 Family 1 Subfamily A Member 2 (CYP1A2) small molecule antagonists: luciferase reporter qHTS assay (AID 1671199); settings: P450-Glo CYP1A2 enzyme, luciferin luminescence, 1 h; series mostly up to 115 µM; also: nearly all actives have a fitted effect of over 50% in size; also: potency is read from the fitted curve at half-maximal effect
Method in brief: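 Enzymatic CYP1A2 assay, human, luminescent: 10 min compound–enzyme–substrate preincubation, 1 h NADPH-dependent turnover, 20 min detection step, room temperature throughout. Reduced light indicates lower CYP1A2 activity.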

[5] = biological target: Voltage-gated inwardly rectifying potassium channel KCNH2 (Homo sapiens) (UniProt Q12809); test: Human Ether-a-go-go-Related Gene (hERG) channel small molecule antagonists: fluorescence cell-based qHTS assay (AID 1671200); settings: hERG-U2OS cells, FluxOR thallium flux fluorescence; series mostly up to 76.8 µM;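 also: hERG-expressing U2OS cells given a thallium stimulus after FluxOR II dye loading; nearly all actives have a fitted effect of over 50% in size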
Method in brief: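 Read-out: thallium influx as a surrogate for potassium, tracked as fluorescence (480 nm ex/540 nm em) every second for 2 min after Stimulus Buffer addition in dye-loaded hERG-U2OS cells.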

[6] = biological target: Cytochrome P450 3A4 (Homo sapiens) (UniProt P08684); test: Cytochrome P450 Family 3 Subfamily A Member 4 (CYP3A4) small molecule antagonists: luciferase reporter qHTS assay (AID 1671201); settings: P450-Glo CYP3A4 enzyme, luciferin luminescence, 1 h; series mostly up to 115 µM; also: nearly all actives have a fitted effect of over 50% in size
Method in brief: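 Luminescent readout (RLU) proportional to CYP3A4 activity, from luciferin generated off a proluciferin substrate. Enzyme–substrate mix plus compound 10 min at room temp, NADPH regeneration 1 h, detection reagent 20 min.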

Cytochrome P450 2D6 (Homo sapiens), sequence (P10635 whole entry, looked up): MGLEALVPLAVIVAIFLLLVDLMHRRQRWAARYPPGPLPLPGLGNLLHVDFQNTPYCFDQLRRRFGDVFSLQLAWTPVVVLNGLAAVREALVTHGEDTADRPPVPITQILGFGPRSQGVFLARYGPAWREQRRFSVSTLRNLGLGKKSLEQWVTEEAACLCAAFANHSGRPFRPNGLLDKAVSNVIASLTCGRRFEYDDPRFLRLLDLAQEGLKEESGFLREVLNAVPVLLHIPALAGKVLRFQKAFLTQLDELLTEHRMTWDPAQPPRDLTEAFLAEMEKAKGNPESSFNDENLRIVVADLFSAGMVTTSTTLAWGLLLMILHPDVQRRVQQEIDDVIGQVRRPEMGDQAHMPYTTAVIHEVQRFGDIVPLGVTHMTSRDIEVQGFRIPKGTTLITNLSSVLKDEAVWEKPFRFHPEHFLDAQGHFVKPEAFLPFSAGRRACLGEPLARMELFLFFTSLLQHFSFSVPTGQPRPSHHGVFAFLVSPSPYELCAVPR
Cytochrome P450 2C9 (Homo sapiens), sequence (P11712 whole entry, looked up): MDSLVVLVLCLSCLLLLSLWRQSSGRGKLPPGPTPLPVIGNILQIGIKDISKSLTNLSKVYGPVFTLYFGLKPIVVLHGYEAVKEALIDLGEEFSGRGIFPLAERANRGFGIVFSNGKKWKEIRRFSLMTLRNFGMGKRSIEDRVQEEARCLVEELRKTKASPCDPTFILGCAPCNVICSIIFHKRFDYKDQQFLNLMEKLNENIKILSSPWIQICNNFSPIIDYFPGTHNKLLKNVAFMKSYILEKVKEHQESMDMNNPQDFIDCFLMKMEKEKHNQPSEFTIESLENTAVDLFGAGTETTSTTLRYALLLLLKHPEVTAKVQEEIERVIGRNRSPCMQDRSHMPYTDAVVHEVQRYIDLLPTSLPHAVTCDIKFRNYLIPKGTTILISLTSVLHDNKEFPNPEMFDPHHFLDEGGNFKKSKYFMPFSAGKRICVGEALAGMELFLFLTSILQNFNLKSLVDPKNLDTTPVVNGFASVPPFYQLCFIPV
Cytochrome P450 1A2 (Homo sapiens), sequence (P05177 whole entry, looked up): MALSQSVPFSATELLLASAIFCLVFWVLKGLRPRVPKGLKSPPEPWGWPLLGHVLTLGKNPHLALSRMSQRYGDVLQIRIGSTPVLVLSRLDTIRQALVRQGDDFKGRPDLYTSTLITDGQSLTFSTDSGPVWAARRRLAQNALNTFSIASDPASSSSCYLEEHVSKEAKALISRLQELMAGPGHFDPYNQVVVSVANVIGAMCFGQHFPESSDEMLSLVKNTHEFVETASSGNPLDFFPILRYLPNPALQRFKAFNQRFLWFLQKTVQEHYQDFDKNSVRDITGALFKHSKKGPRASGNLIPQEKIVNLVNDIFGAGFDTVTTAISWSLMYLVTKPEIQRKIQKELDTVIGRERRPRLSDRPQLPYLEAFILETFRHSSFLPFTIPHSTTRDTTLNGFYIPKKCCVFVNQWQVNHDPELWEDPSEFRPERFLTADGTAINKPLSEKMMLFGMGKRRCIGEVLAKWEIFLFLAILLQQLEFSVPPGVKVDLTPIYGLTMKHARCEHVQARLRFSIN
Cytochrome P450 2C19 (Homo sapiens), sequence (P33261 whole entry, looked up): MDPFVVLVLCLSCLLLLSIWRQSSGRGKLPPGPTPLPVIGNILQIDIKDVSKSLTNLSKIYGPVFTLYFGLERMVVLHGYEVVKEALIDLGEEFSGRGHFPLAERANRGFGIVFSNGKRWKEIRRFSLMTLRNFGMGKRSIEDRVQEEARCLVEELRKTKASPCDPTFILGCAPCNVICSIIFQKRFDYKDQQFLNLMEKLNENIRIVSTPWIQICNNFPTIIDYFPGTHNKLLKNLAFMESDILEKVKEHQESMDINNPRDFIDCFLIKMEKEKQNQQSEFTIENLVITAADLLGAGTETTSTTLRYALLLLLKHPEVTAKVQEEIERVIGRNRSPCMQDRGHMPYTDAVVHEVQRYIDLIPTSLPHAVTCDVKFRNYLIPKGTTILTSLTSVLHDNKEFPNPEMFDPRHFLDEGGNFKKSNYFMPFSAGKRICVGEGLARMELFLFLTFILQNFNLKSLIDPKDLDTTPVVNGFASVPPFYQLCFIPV
Cytochrome P450 3A4 (Homo sapiens), sequence (P08684 whole entry, looked up): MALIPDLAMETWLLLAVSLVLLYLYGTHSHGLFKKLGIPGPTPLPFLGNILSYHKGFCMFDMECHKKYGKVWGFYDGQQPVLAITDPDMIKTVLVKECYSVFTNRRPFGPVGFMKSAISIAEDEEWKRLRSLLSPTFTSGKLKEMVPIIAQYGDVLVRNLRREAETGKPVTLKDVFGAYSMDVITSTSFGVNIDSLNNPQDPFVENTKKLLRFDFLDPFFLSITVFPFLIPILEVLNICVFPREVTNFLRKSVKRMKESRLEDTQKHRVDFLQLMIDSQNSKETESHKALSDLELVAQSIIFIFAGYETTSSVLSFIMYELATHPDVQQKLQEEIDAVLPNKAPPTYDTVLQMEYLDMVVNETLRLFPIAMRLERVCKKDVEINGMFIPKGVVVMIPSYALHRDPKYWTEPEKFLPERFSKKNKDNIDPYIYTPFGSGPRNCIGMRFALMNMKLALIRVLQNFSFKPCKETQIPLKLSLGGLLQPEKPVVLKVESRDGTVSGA
Voltage-gated inwardly rectifying potassium channel KCNH2 (Homo sapiens), sequence (Q12809 whole entry, looked up): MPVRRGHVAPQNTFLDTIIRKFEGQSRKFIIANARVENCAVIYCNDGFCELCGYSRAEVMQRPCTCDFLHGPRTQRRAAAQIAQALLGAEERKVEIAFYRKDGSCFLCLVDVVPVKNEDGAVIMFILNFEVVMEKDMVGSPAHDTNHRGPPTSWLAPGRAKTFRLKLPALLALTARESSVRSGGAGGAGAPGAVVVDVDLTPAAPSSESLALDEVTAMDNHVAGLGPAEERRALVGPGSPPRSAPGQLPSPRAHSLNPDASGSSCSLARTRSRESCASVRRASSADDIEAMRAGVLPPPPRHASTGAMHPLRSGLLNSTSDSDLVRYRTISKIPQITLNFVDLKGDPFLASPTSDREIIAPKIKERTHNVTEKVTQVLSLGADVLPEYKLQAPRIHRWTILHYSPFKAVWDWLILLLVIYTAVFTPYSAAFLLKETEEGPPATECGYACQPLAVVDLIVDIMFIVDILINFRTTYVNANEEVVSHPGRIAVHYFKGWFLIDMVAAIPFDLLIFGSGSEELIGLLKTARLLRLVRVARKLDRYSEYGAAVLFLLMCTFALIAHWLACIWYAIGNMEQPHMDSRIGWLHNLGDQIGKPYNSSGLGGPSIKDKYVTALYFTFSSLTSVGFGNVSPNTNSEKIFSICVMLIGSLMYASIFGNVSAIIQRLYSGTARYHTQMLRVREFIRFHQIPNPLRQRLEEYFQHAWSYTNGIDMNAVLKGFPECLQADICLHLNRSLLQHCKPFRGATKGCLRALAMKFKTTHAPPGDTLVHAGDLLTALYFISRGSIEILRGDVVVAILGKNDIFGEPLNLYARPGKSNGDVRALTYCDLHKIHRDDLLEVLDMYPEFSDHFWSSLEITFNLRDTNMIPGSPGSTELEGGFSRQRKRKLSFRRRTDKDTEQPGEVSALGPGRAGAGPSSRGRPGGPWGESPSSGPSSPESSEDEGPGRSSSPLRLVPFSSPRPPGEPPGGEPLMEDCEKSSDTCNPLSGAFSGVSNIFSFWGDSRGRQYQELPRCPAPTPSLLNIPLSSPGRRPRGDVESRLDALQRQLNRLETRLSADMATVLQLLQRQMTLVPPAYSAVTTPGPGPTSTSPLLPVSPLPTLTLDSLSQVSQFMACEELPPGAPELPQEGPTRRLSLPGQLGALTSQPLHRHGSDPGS

SMILES | Potency [1] | Potency [2] | Potency [3] | Potency [4] | outcome [5] | Potency [6]
c1ccc(OCCOc2ccccc2)cc1 | inactive | 5.02 µM (active) and 5.03 µM (active) | 28.2 µM (active) and 22.4 µM (active) | 15.9 µM (active) and 20 µM (active) | inactive | inactive
CC(C)(N)CO | inactive | – | inactive | inactive | inactive | inactive
CC(=O)c1ccccc1 | inactive | 41.4 µM (active) and inactive | inactive | 32.9 µM (active) | inactive | inactive
Cc1ccc(N(C)C)cc1 | inactive and 35.6 µM (active) | inactive and 50.2 µM (active) | inactive | inactive | inactive | inactive
O=C(O)c1ccccc1C(c1ccc(O)cc1)c1ccc(O)cc1 | inactive | inactive | – | inactive | inactive | inactive
c1c[nH]cn1 | – | 84.4 µM (active) | – | inactive | inactive | –
